# Several values for one entry are separate records, joined by “and”; a condition that tells them apart may be missing. Equal values may be shown once. Inconclusive results are not listed. Where a call stands in place of a potency, no number is given. Activity calls are given as the source filed them. Unless noted, calls follow the shape of the dose curve; as a rule, active = well fitted curve in the direction sought with a large enough effect; inconclusive = small, poorly fitted or top-dose-only effect, or another doubt; inactive = no such curve, though single readings can be large; an effect the other way counts as inactive or inconclusive.
# Key:
# [1] = Cell Viability - N2a (AID 540); settings: N2a mouse neuroblastoma cell viability; activity change, negative = cytotoxicity: at 92.2 µM (top of the series); also: nearly all actives have a fitted effect of over 45% in size
# Outline: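 In this qHTS cytotoxicity screen, ATP-dependent luciferase luminescence reports viable N2a cells after a 40 hr compound exposure in complete culture medium. Potencies are AC50 values from standard Hill equation fits.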
# [2] = Cell Viability - SH-SY5Y (AID 544); also: nearly all actives have a fitted effect of over 55% in size; also: potency is read from the fitted curve at half-maximal effect
# Outline: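 Quantitative HTS in SH-SY5Y neuroblastoma cells, 40 hr treatment at 37 °C, ATP content by luciferase luminescence; AC50 from Hill fits.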
# [3] = Cell Viability - Renal Proximal Tubule (AID 545); settings: renal proximal tubule cells viability, primary cells of rat origin; at 91.7 µM (top of the series); also: nearly all actives have a fitted effect of over 40% in size
# Outline: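 Rat renal proximal tubule primary cells, 1000/well, exposed to compounds for 40 hr at 37 °C in complete medium; cellular ATP read by CellTiter-Glo luminescence. AC50 from concentration-response fitted with standard Hill equation.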
# [4] = Cell Viability - Mesenchymal (AID 546); settings: mesenchymal cells viability, qHTS; activity change, negative = cytotoxicity: at 91.7 µM (top of the series);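 also: cells exposed to compound for 40 hours before reading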
# Outline: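 Human renal mesenchymal cells (glomerulus-derived), 1000 cells/well, 5 hr 37 °C pre-incubation; compound 40 hr, 37 °C; CellTiter-Glo, 20 min RT; luminescence; AC50 via Hill equation.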
# [5] = Cellular Toxicity (caspase-3) HepG2 (AID 654);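 also: cells exposed to compound for 16 hours before reading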
# Outline: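 Concentration-response AC50 values reflect caspase-3/7 induction in HepG2 cells after 16 hours of compound exposure, quantified by luminescence from liberated aminoluciferin and referenced to 100 uM tamoxifen as full stimulation.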
# [6] = Cellular Toxicity (caspase-3) HUV-EC-C (AID 656)
# Outline: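 HUV-EC-C cells (1000/well) in complete medium, compound-treated 16 h at 37 °C; caspase-3/7 activity read by Caspase-Glo 3/7 luminescence. Normalized to DMSO (basal) and 100 uM tamoxifen (100%); AC50 from Hill-equation concentration-response fits.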
# [7] = Cellular Toxicity (caspase-3) BJ (AID 658)
# Outline: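 qHTS, BJ fibroblasts, 1000 cells/well; 5 hr preincubation, 16 hr compound, 37 °C; Caspase-Glo 3/7 reagent, 1 hr RT; luminescence. DMSO = 0%, 10 uM staurosporine = 100%. Hill-equation AC50.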
# [8] = Cellular Toxicity (caspase-3) MRC-5 (AID 659)
# Outline: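 MRC-5 fibroblasts, 1500/well; 16 h cpd, 37 °C; Caspase-Glo 3/7, 1 h RT; lumi read. Norm: DMSO = 0%, 10 uM staurosporine = 100%. Hill-fit AC50 from qHTS conc-response.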
# [9] = Cellular Toxicity (caspase-3) Mesangial (AID 660);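 also: cells exposed to compound for 16 h before the caspase read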
# Outline: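 AC50 values come from Hill-equation fits of caspase 3/7 activation, measured as Caspase-Glo luminescence in human glomerular mesangial cells exposed to compound for 16 h at 37 °C; 100% set by 100 uM tamoxifen.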
# [10] = Cellular Toxicity (caspase-3) Hek293 (AID 664);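 also: cells exposed to compound for 16 h at 37 °C before readout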
# Outline: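 Apoptosis readout: Caspase-Glo 3/7 signal in human HEK293 cells following 16-hour compound incubation. Responses scaled between DMSO baseline and 100 uM tamoxifen.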
# [11] = Cellular Toxicity (caspase-3) N2a (AID 665);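 also: compound exposure lasted 16 h at 37 °C before readout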
# Outline: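 Concentration-response qHTS: compound-induced caspase-3/7 luminescence in N2a cells (16 h, 37 °C), relative to DMSO and 10 uM staurosporine controls; AC50 obtained using the standard Hill equation.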
# [12] = qHTS Assay for Identification of Small Molecule Inducers of Hypoxia Response (AID 2120; active = well fitted curve in the direction sought with a large enough effect in the signal ratio, with a control signal flat, not every such curve was filed as active; the % refers to the signal ratio)
# Outline: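 HRE-bla ME-180, 2500 cells/well, 0.5% dialyzed FBS medium; cpd titration, 17 h 37 degrees C; CCF4 2.5 h RT; Ex 405, Em 460/530 ratio -> %Activity, AC50.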
# [13] = qHTS assay for small molecule antagonists of retinoid X receptor alpha signaling (AID 588546; active = well fitted inhibition curve with a large enough effect in the signal ratio, with a control signal flat, not every such curve was filed as active; the % refers to the signal ratio;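 also: cells stimulated with 9-cis-retinoic acid as agonist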); settings: HEK293T RXRa-UAS-bla, beta-lactamase ratio, antagonist mode; measured here: W530 green channel, cytotoxicity proxy
# Outline: (§1)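 Beta-lactamase reporter inhibition, read as CCF4 fluorescence ratio (ex 405, em 460/530 nm) after 2 h at RT. HEK293T UAS-bla cells, 2500/well, were stimulated with 9-cis-RA at 500 or 100 nM final alongside test compound for 18 h at 37 C.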
# [14] = biological target: Retinoic acid receptor RXR-alpha (Homo sapiens) (UniProt P19793); assay: as above; settings: HEK293T RXRa-UAS-bla, beta-lactamase ratio, antagonist mode
# Outline: as §1
# [15] = qHTS assay for environmental chemicals that activate the Aryl hydrocarbon Receptor (AhR) signaling pathway (AID 651777); settings: 1A2-DRE human hepatoma cells, luciferase, 24 h; activation: stronger effect = higher value; also: nearly all actives have a fitted effect of over 15% in size
# Outline: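 1A2-DRE human hepatoma reporter line; 1,200 cells/well; cmpd or DMSO 24 h, 37 C/5% CO2; One-Glo 30 min RT; luciferase lum.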
# [16] = biological target: Peroxisome proliferator-activated receptor alpha (Homo sapiens) (UniProt Q07869); assay: qHTS assay for small molecule agonists of the peroxisome proliferator-activated receptor alpha (PPARalpha) signaling pathway (AID 651778); settings: PathHunter PPARalpha complementation, chemiluminescence, 6 h; max response: stronger effect = higher value
# Outline: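 Enzyme-fragment complementation assay in which ligand-bound PPARalpha translocates and forms an active enzyme that generates chemiluminescence. Cells were plated overnight, exposed to compound for 6 hr at 37 C, and then given detection reagent for 60 min at room temperature.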
# [17] = qHTS assay for cell viability of HEK293 cells (AID 743288); settings: ATP luminescence (CellTiter-Glo), 18 h; max response: stronger effect = lower value; also: nearly all actives have a fitted effect of over 50% in size
# Outline: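 Steps: plate 2,000 parental HEK293 cells per well; incubate ≥5 h, 37 C; add compounds in DMSO; incubate 18 h, 37 C; add CellTiter-Glo; wait 30 min at room temperature; read luminescence.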
# [18] = qHTS assay for cell viability of the p53RE-bla HCT-116 cell line (AID 743292); also: nearly all actives have a fitted effect of over 55% in size
# Outline: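 HCT-116 p53RE-bla cells seeded 4,000/well; 5 h at 37 C; compound (DMSO) added; 16 h at 37 C; CellTiter-Glo added, 30 min RT; luminescence read.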
# [19] = biological target: Phospholipid hydroperoxide glutathione peroxidase GPX4 (Homo sapiens) (UniProt P36969); assay: Primary qHTS Assay for Inhibitors of Recombinant Selenoprotein Glutathione Peroxidase 4 (GPX4) (AID 1845192); also: nearly all actives have a fitted effect of over 65% in size; also: potency is read from the fitted curve at half-maximal effect
# Outline: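 Steps: GPX4 plus compound, 30 min RT; add GR/GSH/NADPH master mix; start with cumene hydroperoxide; read 340/450 nm fluorescence at 0 and 15 min. Finals were 200 nM GPX4, 1 mM GSH, 0.5 mM CHP, 0.5 mM NADPH, 100 nM GR.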
# Sequence of Retinoic acid receptor RXR-alpha (Homo sapiens) (P19793 whole entry, looked up): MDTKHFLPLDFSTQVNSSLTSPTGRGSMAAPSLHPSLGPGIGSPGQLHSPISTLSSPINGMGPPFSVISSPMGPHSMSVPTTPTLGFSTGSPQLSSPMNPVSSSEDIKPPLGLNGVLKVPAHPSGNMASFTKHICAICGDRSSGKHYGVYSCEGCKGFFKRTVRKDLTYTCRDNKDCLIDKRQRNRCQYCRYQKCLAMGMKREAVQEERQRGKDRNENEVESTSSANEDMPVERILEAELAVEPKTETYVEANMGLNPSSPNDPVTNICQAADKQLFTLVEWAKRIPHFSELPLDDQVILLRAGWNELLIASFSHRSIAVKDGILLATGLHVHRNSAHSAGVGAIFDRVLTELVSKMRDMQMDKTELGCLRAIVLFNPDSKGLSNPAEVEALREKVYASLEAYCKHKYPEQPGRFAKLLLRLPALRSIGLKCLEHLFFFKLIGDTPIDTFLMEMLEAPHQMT
# Sequence of Peroxisome proliferator-activated receptor alpha (Homo sapiens) (Q07869 whole entry, looked up, the tested form may be a part): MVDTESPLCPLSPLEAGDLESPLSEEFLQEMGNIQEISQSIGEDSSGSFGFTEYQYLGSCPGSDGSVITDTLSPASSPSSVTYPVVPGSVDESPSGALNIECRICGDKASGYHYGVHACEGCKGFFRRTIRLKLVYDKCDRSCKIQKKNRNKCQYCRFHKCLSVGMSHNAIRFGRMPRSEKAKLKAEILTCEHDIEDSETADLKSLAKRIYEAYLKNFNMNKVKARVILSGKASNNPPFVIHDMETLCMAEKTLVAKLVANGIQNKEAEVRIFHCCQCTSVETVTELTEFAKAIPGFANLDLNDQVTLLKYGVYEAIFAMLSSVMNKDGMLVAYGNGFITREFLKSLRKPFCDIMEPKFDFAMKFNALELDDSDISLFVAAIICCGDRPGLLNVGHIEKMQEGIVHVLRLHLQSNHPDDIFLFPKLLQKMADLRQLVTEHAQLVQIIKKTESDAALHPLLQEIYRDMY
# Sequence of Phospholipid hydroperoxide glutathione peroxidase GPX4 (Homo sapiens) (P36969 whole entry, looked up): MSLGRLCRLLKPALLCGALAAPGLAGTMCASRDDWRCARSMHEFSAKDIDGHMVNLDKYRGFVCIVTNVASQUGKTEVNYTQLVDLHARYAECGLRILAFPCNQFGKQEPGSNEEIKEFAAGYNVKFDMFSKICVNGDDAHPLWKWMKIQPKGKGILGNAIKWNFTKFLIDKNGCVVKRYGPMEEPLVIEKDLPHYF
SMILES,"activity change, negative = cytotoxicity [1]",Potency [2],"activity change, negative = cytotoxicity [3]","activity change, negative = cytotoxicity [4]",outcome [5],outcome [6],outcome [7],outcome [8],outcome [9],outcome [10],outcome [11],outcome [12],max response [13],max response [14],activation [15],max response [16],max response [17],Potency [18],Potency [19]
C/C=C\c1ccc(OC)cc1,-0.381% (inactive),inactive,-7.43% (inactive),-1.47% (inactive),inactive,inactive,inactive,inactive,inactive,inactive,inactive,inactive,1.79%,3.92% (inactive),-0.657% (inactive),-5.71% (inactive),8.66% (inactive),inactive,
CCN1/C(=C/C=C/C=C/c2sc3ccccc3[n+]2CC)Sc2ccccc21,,,,,,,,,,,,,,,,,,,7.94 µM (active)
CO[C@@H]1C[C@H](O[C@H]2[C@H](C)[C@H](O[C@@H]3O[C@@H](C)C[C@@H](N(C)C)[C@H]3OC(C)=O)[C@H](C)C[C@]3(CO3)C(=O)[C@H](C)[C@H](OC(C)=O)[C@H](C)[C@H](C)OC(=O)[C@@H]2C)O[C@H](C)[C@H]1OC(C)=O,,,,,,,,,,,,,,,,,,,inactive
COC(=O)CCCCC(=O)OC,4.03% (inactive),inactive,5.83% (inactive),1.32% (inactive),inactive,inactive,inactive,inactive,inactive,inactive,inactive,inactive,-7.1% and -4.41% and 10.6%,-2.55% (inactive) and -9.27% (inactive) and -5.71% (inactive),3.11% (inactive) and -1.77% (inactive) and 1.4% (inactive),-1.36% (inactive) and -1.93% (inactive) and -0.772% (inactive),-0.912% (inactive) and -4.94% (inactive) and -1.91% (inactive),inactive,
Cc1ccccc1C,-22.6% (inactive) and -8.22% (inactive),inactive,-2.71% (inactive) and -0.376% (inactive),-15.1% (inactive) and 9.28% (inactive),inactive,inactive,inactive,inactive,inactive,inactive,inactive,inactive,-1.73% and -2.63%,24.2% (inactive) and -2.36% (inactive),1.3% (inactive) and -0.327% (inactive),1.03% (inactive) and -0.383% (inactive),-12.4% (inactive) and -5.18% (inactive),inactive,
COc1c2ccoc2cc2oc(=O)ccc12,0.867% (inactive),inactive,-16.3% (inactive),-14.2% (inactive),inactive,inactive,inactive,inactive,inactive,inactive,inactive,inactive,-1.57%,23.4% (inactive),1.47% (inactive),-2.53% (inactive),-2.26% (inactive),inactive,
CN(C)CCCCCCN(C)C,1.64% (inactive),inactive,-0.404% (inactive),10.5% (inactive),inactive,inactive,inactive,inactive,inactive,inactive,inactive,inactive,-0.59%,23.1% (inactive),1.69% (inactive),-5.54% (inactive),-4.75% (inactive),inactive,
Cc1cnc(C(=O)N[C@H]2CCCCC/C=C/[C@@H]3C[C@@]3(C(=O)NS(=O)(=O)C3CC3)NC(=O)[C@@H]3C[C@@H](Oc4nc5ccccc5c5ccccc45)CN3C2=O)cn1,,,,,,,,,,,,,,,,,,,3.98 µM (active)
COc1ccc2nc(N)sc2c1,-0.684% (inactive),inactive,-14.7% (inactive),-1.25% (inactive),inactive,inactive,inactive,inactive,inactive,inactive,inactive,inactive,-1.24% and 0.0893%,1.97% (inactive) and 2.53% (inactive),,-0.146% (inactive) and -0.816% (inactive),3.97% (inactive) and -4.38% (inactive),inactive,
CCCCCCCCCCCCCCC1CO1 (stereo not drawn),8.54% (inactive),inactive,-7.28% (inactive),2.08% (inactive),inactive,inactive,inactive,inactive,inactive,inactive,inactive,inactive,-4.45% and -4.75%,5.21% (inactive) and -18.5% (inactive),0.108% (inactive) and 0.658% (inactive),-0.26% (inactive) and -1.17% (inactive),-3.91% (inactive) and -17.2% (inactive),inactive,
CCCCCCCCCC(=O)OCCN1CCN(CC/C=C2/c3ccccc3Sc3ccc(Cl)cc32)CC1,,,,,,,,,,,,,,,,,,,2.24 µM (active)
C=CC(=O)OCCOCCOCCOCCOC(=O)C=C,-110% (active) and -111% (active),7.94 µM (active) and 12.6 µM (active),-95.5% (active) and -108% (active),-89.5% (active) and -83.9% (active),inactive,inactive,inactive,inactive,inactive,inactive,inactive,inactive,,,1.73% (inactive) and 5.16% (inactive),-0.0133% (inactive) and -3.95% (inactive),,inactive,
Cc1ccc([N+](=O)[O-])c(C)c1,-14.6% (inactive),inactive,-0.903% (inactive),1.9% (inactive),inactive,inactive,inactive,inactive,inactive,inactive,inactive,inactive,-2.42% and -7.16%,-1.42% (inactive) and 0.976% (inactive),-0.465% (inactive) and 2.75% (inactive),-4.28% (inactive) and -0.811% (inactive),0.892% (inactive) and -5.18% (inactive),inactive,
CC(C)=CCCC(C)CCO (stereo not drawn),-9.36% (inactive),inactive,-2.53% (inactive),5.35% (inactive),inactive,inactive,inactive,inactive,inactive,inactive,inactive,inactive,-7.35% and -8.91%,-7.24% (inactive) and 2.51% (inactive),-0.0827% (inactive) and -0.667% (inactive),-8.23% (inactive) and 0.206% (inactive),0.805% (inactive) and -8.34% (inactive),inactive,
CCCCCCCCO,-10.6% (inactive),inactive,-1.75% (inactive),-3.19% (inactive),inactive,inactive,inactive,inactive,inactive,inactive,inactive,inactive,-5.18% and -18.2% and -19.2%,1.87% (inactive) and 1.57% (inactive) and -7.12% (inactive),-0.529% (inactive) and -1.53% (inactive) and 2.03% (inactive),2.47% (inactive) and -5.18% (inactive) and -0.424% (inactive),3.94% (inactive) and -5.81% (inactive) and -6.7% (inactive),inactive,
Cc1cccc([N+](=O)[O-])c1C,-2.02% (inactive),inactive,0.624% (inactive),1.97% (inactive),inactive,inactive,inactive,inactive,inactive,inactive,inactive,inactive,-3.46% and -5.25%,-8.9% (inactive) and -18.4% (inactive),0.368% (inactive) and -0.256% (inactive),2.79% (inactive) and -1.9% (inactive),-3.29% (inactive) and 4.27% (inactive),inactive,
CO[C@H]1/C=C\O[C@@]2(C)Oc3c(C)c(O)c4c(O)c(c(/C=N/N5CCN(C6CCCC6)CC5)c(O)c4c3C2=O)NC(=O)/C(C)=C\C=C/[C@H](C)[C@H](O)[C@@H](C)[C@@H](O)[C@@H](C)[C@H](OC(C)=O)[C@@H]1C,,,,,,,,,,,,,,,,,,,10 µM (active)
C1OCOCO1,-19.8% (inactive),inactive,-10.6% (inactive),-5.36% (inactive),inactive,inactive,inactive,inactive,inactive,inactive,inactive,inactive,-18.1%,38.1% (inactive),-0.144% (inactive),-0.344% (inactive),-3.72% (inactive),inactive,
Cc1c(N=C=O)cccc1N=C=O,-2.52% (inactive),inactive,6.1% (inactive),-3.51% (inactive),inactive,inactive,inactive,inactive,inactive,inactive,inactive,inactive,-2.03% and -4.55%,6.11% (inactive) and -21.4% (inactive),3.08% (inactive) and 0.198% (inactive),-4.58% (inactive) and -0.661% (inactive),8.57% (inactive) and -7.81% (inactive),inactive,

# Source: PubChem BioAssay (NCATS)
